According to the supplement of paper PMC11624193, “Coupling cellular drug-target engagement to downstream pharmacology with CeTEAM” (Nature Communications, 2024):
Structures can show the parent of a compound that is named as a salt. A number with no mark means an inactive call.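 The calls were made as follows: active = log2 fold change beyond 2 SD from the library mean after excluding viability outliers; inactive = within 2 SD.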

The molecules below were run against PARP1 L713F-nLuc biosensor (HCT116) (UniProt P09874) (assay: PARP1 L713F-nLuc/akaLuc ratio relative to DMSO control (biosensor stabilization) (fold change); higher = more PARP1 biosensor stabilization (target engagement / stabilizer), active = hit call of the paper). Settings: stock concentration (mM; final µM = stock mM x 1): 10; 24 h.
Sequence of PARP1 L713F-nLuc biosensor (HCT116) (P09874 whole entry L713F, looked up): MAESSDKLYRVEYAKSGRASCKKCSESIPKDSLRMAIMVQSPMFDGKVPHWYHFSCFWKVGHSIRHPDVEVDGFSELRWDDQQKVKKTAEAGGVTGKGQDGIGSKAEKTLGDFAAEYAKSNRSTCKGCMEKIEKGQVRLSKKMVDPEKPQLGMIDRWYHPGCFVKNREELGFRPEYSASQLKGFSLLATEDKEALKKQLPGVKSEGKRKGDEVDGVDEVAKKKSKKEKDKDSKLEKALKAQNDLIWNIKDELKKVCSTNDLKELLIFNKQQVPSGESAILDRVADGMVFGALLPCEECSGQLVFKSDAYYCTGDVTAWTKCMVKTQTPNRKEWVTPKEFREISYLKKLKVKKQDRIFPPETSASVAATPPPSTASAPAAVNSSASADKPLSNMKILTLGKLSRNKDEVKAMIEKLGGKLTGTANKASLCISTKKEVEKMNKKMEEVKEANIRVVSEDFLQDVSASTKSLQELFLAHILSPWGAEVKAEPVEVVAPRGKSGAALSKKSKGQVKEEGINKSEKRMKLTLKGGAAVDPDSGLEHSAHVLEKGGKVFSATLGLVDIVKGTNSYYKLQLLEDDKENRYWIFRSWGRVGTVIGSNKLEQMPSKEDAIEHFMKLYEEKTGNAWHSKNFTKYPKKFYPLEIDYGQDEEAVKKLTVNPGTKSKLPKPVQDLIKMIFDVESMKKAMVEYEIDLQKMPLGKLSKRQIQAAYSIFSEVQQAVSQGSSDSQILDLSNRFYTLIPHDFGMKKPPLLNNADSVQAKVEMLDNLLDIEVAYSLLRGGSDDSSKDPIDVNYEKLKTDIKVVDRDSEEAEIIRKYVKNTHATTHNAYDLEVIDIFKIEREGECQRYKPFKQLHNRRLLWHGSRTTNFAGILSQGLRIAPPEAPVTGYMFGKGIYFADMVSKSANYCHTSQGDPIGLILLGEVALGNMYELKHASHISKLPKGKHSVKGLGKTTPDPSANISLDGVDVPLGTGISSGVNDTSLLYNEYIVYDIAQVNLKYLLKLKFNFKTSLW

Q: How did the “PARP1 L713F-nLuc/akaLuc ratio” value turn out when `C=CC[C@@H]1/C=C(\C)C[C@H](C)C[C@H](OC)[C@H]2O[C@@](O)(C(=O)C(=O)N3CCCC[C@H]3C(=O)O[C@H](/C(C)=C/[C@@H]3CC[C@@H](O)[C@H](OC)C3)[C@H](C)[C@@H](O)CC1=O)[C@H](C)C[C@@H]2OC` [Tacrolimus (FK506)] was run?
A: 0.7

Q: For `Cc1nc(Nc2cnn(C3CCNCC3)c2)nc2c1N(C)C(=O)c1cc3ccccc3cc1N2C`, which “PARP1 L713F-nLuc/akaLuc ratio” value is on record?
A: 0.761

Q: How did the “PARP1 L713F-nLuc/akaLuc ratio” value turn out when `N=C(N)NC(=N)NCCc1ccccc1` [Phenformin (hydrochloride)] was run?
A: 0.696

Q: For `NS(=O)(=O)NCCNc1nonc1/C(=N/O)Nc1ccc(F)c(Br)c1`, which “PARP1 L713F-nLuc/akaLuc ratio” value is on record?
A: 0.587

Q: For `O=C(NOC[C@H](O)CO)c1ccc(F)c(F)c1Nc1ccc(I)cc1F`, which “PARP1 L713F-nLuc/akaLuc ratio” value is on record?
A: 0.6

Q: For `CCC(CC)(NC(=O)C(C)C)C(=O)N[C@@H](CCCN=C(N)N)C(=O)NC1(C(=O)NC(c2ccc(F)cc2)c2ccc(F)cc2)CCCC1`, which “PARP1 L713F-nLuc/akaLuc ratio” value is on record?
A: 0.991

Q: For `CCOC(=O)c1c[nH]c2c(ccc3cccnc32)c1=O` [1,4-DPCA ethyl ester], which “PARP1 L713F-nLuc/akaLuc ratio” value is on record?
A: 1.19

Q: For `O=C(/C=C\n1cnc(-c2cc(C(F)(F)F)cc(C(F)(F)F)c2)n1)NNc1ccccn1` [Verdinexor (KPT-335)], which “PARP1 L713F-nLuc/akaLuc ratio” value is on record?
A: 0.35

Q: How did the “PARP1 L713F-nLuc/akaLuc ratio” value turn out when `CNCc1ccc(-c2[nH]c3cc(F)cc4c3c2CCNC4=O)cc1` [Rucaparib (Camsylate)] was run?
A: 6.55 (active)

Q: With `O=C(c1ccc(Cl)cc1Cl)n1nnc2ccccc21` as the molecule, how does the “PARP1 L713F-nLuc/akaLuc ratio” value read?
A: 0.91

Q: For `COc1cc(Nc2ncc(F)c(Nc3ccc4c(n3)N(COP(=O)(O)O)C(=O)C(C)(C)O4)n2)cc(OC)c1OC` [Fostamatinib (R788)], which “PARP1 L713F-nLuc/akaLuc ratio” value is on record?
A: 0.614

Q: How did the “PARP1 L713F-nLuc/akaLuc ratio” value turn out when `CC(=O)c1c(C)cc2cccc(O)c2c1O` [Nepodin] was run?
A: 0.91

Q: `COCCOc1cnc2ccn([C@H](C)c3nnc4c(F)cc(-c5cnn(C)c5)cn34)c(=O)c2c1` was tested. Which “PARP1 L713F-nLuc/akaLuc ratio” value did it give?
A: 0.857

Q: With `CN1CCCN(C(=O)c2cccc(-c3ccc(/C=C4/C(=O)Nc5ccc(Cl)cc54)o3)c2)CC1` as the molecule, how does the “PARP1 L713F-nLuc/akaLuc ratio” value read?
A: 0.758

Q: With `CC(C)(O)c1ccc(-c2nc3c(F)cc(F)cc3c(=O)[nH]2)cc1` [Tankyrase-IN-2] as the molecule, how does the “PARP1 L713F-nLuc/akaLuc ratio” value read?
A: 2.95 (active)

Q: With `Nc1nc2cc(CC[C@H]3C[C@@H](n4ccc5c(N)ncnc54)[C@H](O)[C@@H]3O)ccc2cc1Br` as the molecule, how does the “PARP1 L713F-nLuc/akaLuc ratio” value read?
A: 0.465

Q: How did the “PARP1 L713F-nLuc/akaLuc ratio” value turn out when `CNC(=O)c1ccc(N2C(=S)N(c3ccc(C#N)c(C(F)(F)F)c3)C(=O)C2(C)C)cc1F` [Enzalutamide (MDV3100)] was run?
A: 0.993

Q: `C[C@@H]1CCN(C(=O)CC#N)C[C@@H]1N(C)c1ncnc2[nH]ccc12` [Tofacitinib (citrate)] was tested. Which “PARP1 L713F-nLuc/akaLuc ratio” value did it give?
A: 0.775

Q: Which “PARP1 L713F-nLuc/akaLuc ratio” value does the source give for `NNc1nncc2ccccc12` [Hydralazine (hydrochloride)] here?
A: 0.617

Q: Which “PARP1 L713F-nLuc/akaLuc ratio” value does the source give for `N#Cc1cccnc1N1CCN(C(=O)c2cccc(Cc3n[nH]c(=O)c4ccccc34)c2)CC1` here?
A: 2.72 (active)

Q: With `CC(C)(C#N)c1cc(Cn2cncn2)cc(C(C)(C)C#N)c1` [Anastrozole] as the molecule, how does the “PARP1 L713F-nLuc/akaLuc ratio” value read?
A: 0.888

Q: Which “PARP1 L713F-nLuc/akaLuc ratio” value does the source give for `O=C(O)CNC(=O)c1ncc(-c2cccc(F)c2)cc1O` here?
A: 0.618

Q: `O=C(c1cc(Cc2n[nH]c(=O)c3ccccc23)ccc1F)N1CCn2nc(C(F)(F)F)nc2C1` [Fluzoparib] was tested. Which “PARP1 L713F-nLuc/akaLuc ratio” value did it give?
A: 3.72 (active)

Q: With `CCN(CC)c1ccc(C=NNC(=O)c2ccncc2)c(O)c1` as the molecule, how does the “PARP1 L713F-nLuc/akaLuc ratio” value read?
A: 0.543

Q: For `CC1=C2C(=O)O[C@@H](c3ccoc3)[C@]2(C)CCC1` [Fraxinellone], which “PARP1 L713F-nLuc/akaLuc ratio” value is on record?
A: 0.831

Q: How did the “PARP1 L713F-nLuc/akaLuc ratio” value turn out when `Cc1nc(N)nc(N)c1-c1ccc(Cl)c(Cl)c1` [Metoprine] was run?
A: 0.685

Q: `CNS(=O)(=O)Nc1nccc(Cc2c(C)c3ccc(Oc4ncccn4)cc3oc2=O)c1F` was tested. Which “PARP1 L713F-nLuc/akaLuc ratio” value did it give?
A: 0.435

Q: Which “PARP1 L713F-nLuc/akaLuc ratio” value does the source give for `Cc1cc(C)nc(SCC(=O)Nc2ncc(Cc3cccc(OCc4cn(Cc5ccccc5)nn4)c3)s2)n1` here?
A: 0.615

Q: How did the “PARP1 L713F-nLuc/akaLuc ratio” value turn out when `COc1cc(OC2CCN(C)CC2)ccc1Nc1ncc2c(n1)n(C1CCCC1)c(=O)n2C` was run?
A: 1.18

Q: Which “PARP1 L713F-nLuc/akaLuc ratio” value does the source give for `CCCCCCCCCCCCCC(=S)NCCCC[C@H](NC(=O)OCc1ccccc1)C(=O)Nc1ccccc1` [Thiomyristoyl] here?
A: 1.08

Q: With `Cn1cc(C2=C(c3cn(CCCSC(=N)N)c4ccccc34)C(=O)NC2=O)c2ccccc21` [Ro 31-8220 (mesylate)] as the molecule, how does the “PARP1 L713F-nLuc/akaLuc ratio” value read?
A: 1.62

Q: `CS(=O)(=O)c1ccc(Oc2cc(F)cc(C#N)c2)c2c1C(O)C(F)C2` (configuration not stated) was tested. Which “PARP1 L713F-nLuc/akaLuc ratio” value did it give?
A: 0.836
